Assay [1] deals with Wnt5a (protein binding on small-molecule microarray). As to the kind of experiment: small molecules binding Wnt5a protein – biophysical, small-molecule microarray, 635/667 nm fluorescence, primary screen (AID 1142).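 Further: fluorescence read at 667 nm with signal to noise per printed feature.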 The conditions noted are these: 635 nm fluorescence, higher = more signal.
A short description of assay [2]: ATP-based viability of Huh7 replicon cells – cell-based, CellTiter-Glo luminescence, basal, 48 h, cytotoxicity control for HCV replication inhibitor project, primary screen (AID 1143).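 Further: Huh7 hepatoma cells carrying a hepatitis C replication reporter with no stimulus; test concentration not given here.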 The following applies: higher = more signal, called active from +8 up or from −8 down. A general note: In antiviral work, replicon cells carry a viral genome segment that copies itself.

Assay [3] is described as follows: Pseudomonas biofilm growth suppression – PAO1 strain, BacTiter-Glo luminescence, LB-PBS, primary screen (AID 1144). The conditions noted are these: P. aeruginosa PAO1 biofilm, 12 h, higher = more signal.
Assay [4] is described as follows: basal CRE-LacZ reporter activity in PC12 – cell-based, unstimulated, primary screen (AID 1145). The conditions noted are these: no forskolin, luminescence, 4.5 h, higher = more signal, called active from +8 up or from −8 down.
Assay [5] in a line: forskolin-driven CRE-LacZ activity in PC12 – cell-based, CRE-LacZ reporter, forskolin-stimulated, primary screen (AID 1146).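 Further: PC12 cells with 6xCRE LacZ reporter stimulated by forskolin 10 µM; beta-galactosidase reporter signal reflecting CREB driven transcription.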 The conditions noted are these: luminescence, 4.5 h, higher = more signal, called active from +8 up or from −8 down.
The target of assay [6] is Streptavidin (Streptomyces avidinii) (UniProt P22629). As to the kind of experiment: compounds binding control protein streptavidin – biophysical, small-molecule microarray, 635/667 nm fluorescence, artefact control for SMM compound annotation, primary screen (AID 1147).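 Further: signal reflects streptavidin binding to arrayed compounds as a control protein.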 The conditions noted are these: higher = more signal.
The nature of assay [7]: probe aInhba binding on compound microarray – biochemical, small-molecule microarray, 635/667 nm fluorescence, primary screen (AID 1148).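 Further: score merges 667nm spot fluorescence with signal-to-noise for antibody binding to printed compounds.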 The conditions noted are these: higher = more signal.
In assay [8] the target is Torsin-1A (Homo sapiens) (UniProt O14656). As to the kind of experiment: TOR1A wild-type binding on microarray – cell lysate, small-molecule microarray, lysate, 635/667 nm, primary screen (AID 1149). The conditions noted are these: COS7 hTOR1A-WT lysate, 635 nm fluorescence, higher = more signal.
For assay [9] the target is unchanged. As to the kind of experiment: torsin A mutant lysate binding on microarrays – cell lysate, small-molecule microarray, COS7 lysate, 635/667 nm fluorescence, primary screen (AID 1150).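 Further: score pools 667 nm emission and signal to noise measuring lysate protein binding.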 The following applies: COS7 hTOR1A mutant lysate, 635 nm fluorescence, higher = more signal.
In assay [10] the test system is Sonic hedgehog protein (Shh). As to the kind of experiment: Sonic hedgehog microarray binding compounds – biochemical, small-molecule microarray, 635/667 nm fluorescence, primary screen (AID 1151).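 Further: Shh protein binding to compounds spotted on small-molecule microarray slides; score combines spot fluorescence intensity with signal-to-noise across triplicate slides.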 The conditions noted are these: 635 nm fluorescence, higher = more signal.

Calls of active or inactive are those of the source. Unless noted, how the calls were made is not given here.

The text below walks through data of PubChem BioAssay.

Sequence of Torsin-1A (Homo sapiens) (O14656 whole entry, looked up): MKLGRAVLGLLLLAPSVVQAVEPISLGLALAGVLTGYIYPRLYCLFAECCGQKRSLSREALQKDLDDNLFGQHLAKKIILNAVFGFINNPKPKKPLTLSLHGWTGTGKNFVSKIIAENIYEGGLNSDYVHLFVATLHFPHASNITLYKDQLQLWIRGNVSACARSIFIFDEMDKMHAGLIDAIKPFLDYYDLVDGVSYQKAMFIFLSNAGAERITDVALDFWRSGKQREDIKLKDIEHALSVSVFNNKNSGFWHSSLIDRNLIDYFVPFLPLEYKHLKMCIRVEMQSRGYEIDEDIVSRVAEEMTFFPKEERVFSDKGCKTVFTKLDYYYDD
Sequence of Streptavidin (Streptomyces avidinii) (P22629 whole entry, looked up): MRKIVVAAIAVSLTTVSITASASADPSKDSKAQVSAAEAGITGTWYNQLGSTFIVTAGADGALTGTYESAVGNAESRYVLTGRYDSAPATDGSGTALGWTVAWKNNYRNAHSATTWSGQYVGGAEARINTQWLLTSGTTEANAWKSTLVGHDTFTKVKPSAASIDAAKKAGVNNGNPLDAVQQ

Take `COC(=O)C(CC#Cc1ccc2c(c1)[C@]1(C(=O)N2)[C@H](c2ccccc2OCCO)N2[C@H](c3ccccc3)[C@H](c3ccccc3)OC(=O)[C@H]2[C@@H]1C(=O)O)C(=O)OC`: the composite z-score was 0.231 in [1]; 0.517 in assay [6]; 0.29 in assay [7]; 0.19 with Torsin-1A (Homo sapiens) [8]; 1.14 with Torsin-1A (Homo sapiens) [9]; 0.279 in assay [10]. Besides, the z-score is -0.323 (inactive) in assay [2], -0.367 (inactive) in assay [3], -0.375 (inactive) in assay [4] and 1.86 (inactive) in assay [5].
On to `CN1CCC(CCCO)=CC1c1cccs1` (stereo not given), for which the composite z-score is -0.142 in assay [1]; -0.131 in assay [6]; -0.128 in [7]; -0.214 with Torsin-1A (Homo sapiens) [8]; -0.122 in the assay with Torsin-1A (Homo sapiens) [9]; 0.834 in [10]. For the same molecule, the z-score is 0.504 (inactive) in assay [2], 0.519 (inactive) in assay [3], -0.145 (inactive) in assay [4] and 1.84 (inactive) in assay [5].
In the case of `O=C1C2C=CC(C(O)c3ccc4c(c3)OCO4)N(Nc3ccc([N+](=O)[O-])cc3)C2C(=O)N1c1ccccc1` (stereo not given), the composite z-score is -0.0509 in [1]; 0.145 in assay [6]; -0.0178 in assay [7]; -0.0053 in the assay with Torsin-1A (Homo sapiens) [8]; 0.17 in the assay with Torsin-1A (Homo sapiens) [9]; -0.199 in assay [10]. For the same molecule, the z-score was -0.954 (inactive) in [2], 0.105 (inactive) in [3], -0.116 (inactive) in assay [4] and -0.222 (inactive) in assay [5].
On to `CCCCC(=C=CC[C@@H](O)c1ccc(CO)o1)CCO`, for which the composite z-score is 0.136 in assay [1]; -0.419 in assay [6]; 0.185 in assay [7]; 0.867 with Torsin-1A (Homo sapiens) [8]; 0.359 with Torsin-1A (Homo sapiens) [9]; 1.37 in assay [10]. In addition, the z-score in [2] is -0.0181 (inactive); in [3] it was -0.748 (inactive); in assay [4], 2.69 (inactive); in [5] it was -1.19 (inactive).
As to `CC(=O)Nc1cc(Br)ccc1C(=O)NCc1ccccc1`, the composite z-score in [1] was -0.0375; in assay [6], 0.725; in assay [7], -0.0963; in the assay with Torsin-1A (Homo sapiens) [8], -0.0164; with Torsin-1A (Homo sapiens) [9], -0.0323; in [10], -0.24. In addition, the z-score in [2] was -0.798 (inactive); in assay [3] it was 0.0338 (inactive); in assay [4], -0.348 (inactive); in assay [5], -1.14 (inactive).
